# Source: PubChem (National Center for Advancing Translational Sciences (NCATS))
# In the library only some 19% were active in any assay of this set; here they are far more common.
# Shiga inhibitor: Shiga toxin inhibition; inhibition, % at 38.7 µM; actives 9.2% (n = 290,000); Vero cells, Shiga toxin protein synthesis inhibition reporter; in the data active = inhibition mostly above about 28%, no sharp cut-off; inactive = mostly below about 43%; also: 0% is about no effect
# Pf growth 48h: P. falciparum growth inhibition at 48 hours (one generation) | P. falciparum luciferase growth in erythrocytes, 48 h | Potency, µM (top dose mostly 28.7 µM), inactives show at the highest dose activity change, negative = inhibition, hits mostly inhibitors | actives 5.9% (n = 310,000); also: potency is read from the fitted curve at half-maximal effect; % is scaled to controls: 0 for no effect and ±100 for the full control effect
#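 In quantitative HTS format, infected erythrocytes bearing luciferase-reporter parasites were treated for a single generation at 37 C. Luminescence after adding detection reagent served as the growth measure.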
# LASV entry inh: Lassa virus entry inhibition | Lassa virus pseudotype entry inhibition, cell reporter | Potency, µM (titrated, usually from 37.9 µM), for the others: at the highest dose activity change, negative = inhibition, most hits filed as inhibitors | actives 1.2% (n = 300,000) | AID 540256; calls by dose curve; tested in HEK293 cells; also: potency is read from the fitted curve at half-maximal effect; % is scaled to controls: 0 for no effect and ±100 for the full control effect; nearly all actives have a fitted effect of over 50% in size
# Pf growth 96h: P. falciparum growth inhibition at 96 hours; P. falciparum luciferase reporter growth, 96 h; Potency, µM (doses to about 28.7 µM), for the others: at the top dose activity change, negative = inhibition, usual class: inhibitors; actives 6.9% (n = 320,000); also: potency is read from the fitted curve at half-maximal effect; % is scaled to controls: 0 for no effect and ±100 for the full control effect
#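 Readout is luminescence from an integrated firefly luciferase in P. falciparum. Red cells, 2% hematocrit and 0.05% parasitemia final, were cultured with compound through two parasite generations (96 hours) at 37 C, 5% CO2.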
# Marburg entry inh: inhibitors of Marburg virus binding or cell entry; Marburg virus pseudotyped entry inhibition, cell reporter; actives 1.8% (n = 300,000); AID 540276; Potency, µM (top dose mostly 37.8 µM), inactives show at the highest dose activity change, negative = inhibition, most hits filed as inhibitors; calls by dose curve; tested in HEK293 cells; also: potency is read from the fitted curve at half-maximal effect; % is scaled to controls: 0 for no effect and ±100 for the full control effect
# Cycloheximide cs: counter-screen for Shiga toxin inhibitors: cycloheximide protein synthesis inhibition; cell reporter, cycloheximide protein synthesis inhibition counterscreen; max response, %; actives 12% (n = 300,000); AID 2314; in the data active = max response mostly above about 13%, no sharp cut-off; inactive = mostly below about 14%; also: read at 38.3 µM for the half of the compounds with a filed dose; 0% is about no effect
# An asterisk follows results filed as active; i = inactive; ? = inconclusive; . = not tested or not shown; + = active, no number; ! = not active in a repeat; [ ] = remark or other dose. Unless noted, calls follow the shape of the dose curve; as a rule, active = well fitted inhibition curve with a large enough effect; inconclusive = small, poorly fitted or top-dose-only effect, or another doubt; inactive = no such curve, though single readings can be large or run the other way.
SMILES,Shiga inhibitor,Pf growth 48h,LASV entry inh,Pf growth 96h,Marburg entry inh,Cycloheximide cs
CCOC(=O)c1c(C)[nH]c(C(=O)OCc2c(C)noc2C)c1C,18,?,-2%,?,?,-3
Cc1ccccc1NC(=O)C(=O)NC(C)CCc1ccccc1 (centres undefined),-2,7%,-2%,12%,10%,7
COc1ccc(C2CC(c3ccc(Br)cc3)=NN2C(=O)c2cccnc2)cc1 (centres undefined),-16,-87%,?,?,?,-6
CC(=O)c1c(O)c2ccccc2n(C2CCCCC2)c1=O,3,13%,-22%[46.1 µM],16%,-11%[46.1 µM],0
Cc1ccc(C(=O)O)cc1NC(=O)C1CCCN1S(=O)(=O)c1cccc2nsnc12 (centres undefined),16,.,.,17µM*,0%,-1
CCCn1c(NCc2cccc(OC)c2O)nc2ccccc21,39*,12µM*,-21%,107%,?,28*
CCOC(=O)c1cccc(NC(=O)c2cc3ccccc3o2)c1,57*,108%,.,0%,.,49*
COc1ccc(CN2CCN(Cc3ccccc3)C(CCO)C2)cc1OC (centres undefined),-3,-18%,6%,-29%,-16%,-2
CCc1ccc(NC(=O)N(Cc2cccnc2)Cc2ccco2)cc1,20,-23%,0%,.,6%,2
COC(=O)c1c(NC(=O)/C=C/c2ccco2)sc2c1CCC2,-2,15%,-2%,42%,?,-2
S=c1c2c(nc3nc[nH]n13)CCC2,-5,2.1µM*,.,1.7µM*,.,-1
Cc1ccc(Cn2c(SCC(=O)NCc3ccco3)nc3ccsc3c2=O)cc1,42,13µM*,-2%,?,?,27*
COc1ccc(Cl)cc1C(=O)Nc1ccc(NC(C)=O)cc1,-2,-10%,-20%,35%,2%[46.1 µM],3
Cn1c(=O)n(CC(=O)N2CCN(c3nnc(-c4ccccc4)c4ccccc34)CC2)c2ccccc21,-10,17%,?,13µM*,?,-3
CCCc1nn(C)c(C(=O)Nc2ccc(CC)cc2)c1Cl,35*,12%,0%,5%,6%,17
CN(Cc1ccc(Cl)cc1)C(=O)CCl,4,?,.,?,.,2
Cc1ccc(NC(=O)CNc2ccc(OC(C)C)cc2)cc1,10,.,-9%,44%,18%,16*
O=C(c1ccccc1Cl)N1CCCC(c2nc3c(nnn3Cc3ccccc3)c(=O)[nH]2)C1 (centres undefined),-8,.,?,1%,-1%,-3
CCn1cc(C(=O)O)c(=O)c2cc(F)c(N3CCN(C(=S)NC(=O)c4cccc(F)c4)CC3)cc21,-7,10µM*,-11%,?,27%[46.1 µM],-1
O=C(NCc1cccs1)C1CCN(c2ccc(S(=O)(=O)N3CCOCC3)cc2Cl)CC1,-10,4.7µM*,?,?,1.1µM*!,-1
CCCC(=O)O[C@]1(C(=O)CCl)[C@H](C)C[C@@H]2[C@H]3CCC4=CC(=O)C=C[C@]4(C)[C@@]3(F)C(=O)C[C@@]21C,.,?,.,1.9µM*,.,.
N#Cc1ccccc1CSCCNC(=O)Cc1c(F)cccc1Cl,28,-30%,26%[46.1 µM],-19%,-12%[46.1 µM],17*
Cc1ccccc1CN1CCN(S(=O)(=O)c2ccc(Cl)s2)CC1,16,13%,-16%,13µM*,?,-3
CCCCN(C(=O)CSc1nnc(-c2ccco2)o1)c1c(N)n(Cc2ccccc2)c(=O)[nH]c1=O,-10,?,.,?,.,-3
CCN(C1CCS(=O)(=O)C1)S(=O)(=O)c1cc(C)ccc1C (centres undefined),.,52%,12%,?,-26%[46.1 µM],.
SMILES,Shiga inhibitor,Pf growth 48h,LASV entry inh,Pf growth 96h,Marburg entry inh,Cycloheximide cs
CCNc1nc(NC(C)C)nc(ON=C(C)C)n1,-6,8.3µM*,.,?,.,-1
Cc1csc(SCc2nnc(-c3ccc(Cl)cc3)o2)n1,91*,.,10%,41%,?,32*
CCOC(=O)c1sc2nc(SCC#N)n(CCCN3CCCC3=O)c(=O)c2c1C,-9,10µM*,-6%,?,15%,7
Cc1nc2ccc(NC(=O)c3ccc(Cl)c([N+](=O)[O-])c3)cc2s1,20,18%,14%,38%,-5%,1
O=C(Nc1cccc(S(=O)(=O)N2CCOCC2)c1)c1ccccn1,30,18%,.,?,.,11
Cc1ccc(CNC(=O)CC2Oc3ccc(Cl)cc3NC2=O)cc1 (centres undefined),.,.,.,.,9%[46.1 µM],.
O=C(CCn1c(=O)oc2ccccc21)Nc1ccccc1,13,24%,20%,-14%,10%[46.1 µM],-7
CC(C)(C)c1ccc(-c2nc(C#N)c(NCCCn3ccnc3)o2)cc1,10,?,?,8.3µM*,?,9
CN(Cc1nc2ccccc2n1C)c1ccccc1,38,0%,6%,?,?,12
O=C(NCCc1ccccc1)C(=O)c1c[nH]c2ccccc12,61*,?,?,-5%,23%[46.1 µM],40*
Cc1ccc(S(=O)(=O)N2CCCC(C(=O)NCc3ccc4c(c3)OCO4)C2)cc1 (centres undefined),-3,-9%,-1%,29%,-20%,-2
Cc1c(NC(=O)c2cccc(NS(C)(=O)=O)c2)c(=O)n(-c2ccccc2)n1C,14,0%,.,-4%,.,-1
O=C(NC1CCCCC1)c1ccc(COCC(F)(F)F)o1,-13,0%,-1%,0%,4%,10
COC(=O)c1ccc(COc2ccc(/C=N/O)cc2OC)o1,71*,-68%,-15%[46.1 µM],?,?,20*
O=C(COC(=O)c1cccc(S(=O)(=O)N2CCOCC2)c1)NCc1ccccc1,.,.,4%,.,-1%,.
CCn1cc(C(=O)NCC2CCCO2)c(=O)c2cc(S(=O)(=O)N(C)C)ccc21 (centres undefined),-4,-4%,.,24%,.,-2
COc1ccccc1C(=O)N(Cc1sccc1C)C1CCS(=O)(=O)C1 (centres undefined),-3,2%,.,2.1µM*,.,-9
CN1COc2ccc3ccccc3c2C1,4,-37%,-6%[46.1 µM],-1%,11%[46.1 µM],18*
Cc1cc(-c2ccccc2)nc(N/N=C/c2ccccc2)n1,55*,84%,?,77%,?,32*
N#C/C(=N/O)c1nc(-c2ccc(F)cc2)cs1,-8,1%,-15%,-3%,-8%,-3
Cc1ccc(CSc2nnc(SCC(=O)N/N=C/c3ccc(C(=O)O)cc3)s2)cc1,37,155%,?,142%,?,13*
Cc1cccc(N2CCN(C(=O)C3CCC(CNS(=O)(=O)c4ccc(Br)s4)CC3)CC2)c1C (centres undefined),.,.,12%[46.1 µM],.,-14%[46.1 µM],.
